Source: PubChem BioAssay (National Center for Advancing Translational Sciences (NCATS))
GBA activity: Glucocerebrosidase; Potency, µM; AID 360, 2006; purified enzyme, resorufin glucoside fluorescence (screen aimed at inhibitors), 20 min; Lysosomal acid glucosylceramidase (Homo sapiens), P04062; actives 1.1% (n = 48,000); in the data active = potency below about 15 µM; inconclusive = mostly about 16 µM to 33 µM;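 note: the screen sought inhibitors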
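Wild-type enzyme at 0.2 nM final in 50mM citric acid/KH2PO4, 10mM sodium taurocholate, 0.01% tween-20, pH 5.9, with resorufin beta-D-glucopyranoside at 30 uM final. Compounds titrated, 20 min at RT, red fluorescence read; AC50 from titration.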
Casp1 inh: qHTS Assay for Allosteric/Competitive Inhibitors of Caspase-1. P29466. Caspase-1 enzyme, Ac-WEHD-AFC fluorogenic rate. Potency, µM (highest dose often 57.5 µM), inactives show top-dose activity change, negative = inhibition, hits mostly inhibitors. actives 0.03% (n = 75,000). AID 900, 2007;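 note: plate controls were vehicle for no effect and no substrate for full effect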
FLuc inh: qHTS Assay for Inhibitors of Firefly Luciferase; Luciferin 4-monooxygenase (Photinus pyralis), P08659; actives 2.2% (n = 72,000); Potency, µM (titrated, usually from 57.1 µM), for the others: top-dose activity change, negative = inhibition, actives largely listed as inhibitors; purified firefly luciferase, luminescence, 8 min; note: % is set by controls: 0 for no effect and ±100 for the full control effect; nearly all actives have a fitted effect of over 40% in size
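Titration-based qHTS; buffer 50 mM imidazole pH 7.2, 50 mM KCl, 7 mM MgCl2, 10 uM ATP, 0.01% Tween 20, 0.05% BSA; luciferase/luciferin detector mix added after compound; 8 min, ambient; luminescence.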
Bst PK mod: Pyruvate Kinase | actives 1.2% (n = 51,000) | purified pyruvate kinase, luminescence ATP production; ribose 5-phosphate activator present at AC10 | Potency, µM | AID 361, 2006; in the data active = potency below about 11 µM; inconclusive = mostly about 12 µM to 25 µM;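 the screen sought inhibitors and activators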;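 note: scaled between full activation by ribose 5 phosphate and full inhibition by luteolin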
Casp7 inh: qHTS Assay for Allosteric/Competitive Inhibitors of Caspase-7 | actives 0.02% (n = 75,000) | recombinant caspase-7, Ac-DEVD-AFC fluorescence rate | Potency, µM (highest dose often 57.5 µM), inactives show at the top dose activity change, negative = inhibition, usual class: inhibitors | P55210; active = well fitted inhibition curve with a large enough effect in the main read-out, with a control signal flat, not every such curve was filed as active; inconclusive = small, poorly fitted or top-dose-only effect, or a change in a side signal; note: % of control where 0% means no effect
Target sequence (P55210 24-198 limits assumed): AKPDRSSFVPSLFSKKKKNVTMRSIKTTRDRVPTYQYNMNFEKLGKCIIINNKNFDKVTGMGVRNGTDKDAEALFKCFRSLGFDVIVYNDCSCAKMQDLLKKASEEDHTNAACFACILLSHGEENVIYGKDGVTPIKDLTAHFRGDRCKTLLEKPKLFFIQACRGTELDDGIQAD
Target sequence (P55210 207-303 limits assumed): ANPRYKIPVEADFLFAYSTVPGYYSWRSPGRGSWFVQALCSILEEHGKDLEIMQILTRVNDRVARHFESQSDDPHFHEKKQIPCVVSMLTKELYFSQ
* hit, by the source's call; i = inactive; ? = inconclusive; nt = no result shown; ! = not active in a repeat; [ ] = dose if it differs, or a comment. This is a sample that favours compounds with a hit; in the whole collection about 3.1% have one here. Unless noted, calls come from the whole dose curve; as a rule, active = well fitted inhibition curve with a large enough effect; inconclusive = small, poorly fitted or top-dose-only effect; inactive = flat fitted curve, though single readings scatter. Potency is the fitted concentration of half-maximal effect.

SMILES | GBA activity | Casp1 inh | FLuc inh | Bst PK mod | Casp7 inh
O=C(Nc1cccc(-c2cn3ccccc3n2)c1)c1cnccn1 | nt | -3% | 4µM* | nt | 0%
CC(=O)NC(Cc1ccc(F)cc1)C(=O)NC1CCN(c2nnnn2-c2ccccc2)CC1 (centres undefined) | 5.8* | 1% | 2% | >57 | 7%
N[C@@H]1C=CC=C(C(=O)O)C1 | nt | 2% | 0% | nt | 2%
c1ccc(SCCOCCn2cncn2)cc1 | >77 | -1% | 2% | nt | -3%
C=CCSc1nnc(-c2ccc(Cl)cc2Cl)o1 | nt | -1% | 7.9µM* | nt | 0%
O=C(c1cc(-c2ccc3c(c2)OCO3)on1)N1CCN(c2ccccc2)CC1 | nt | 0% | ? | nt | -4%
Cc1ccc2nc3c(cc2c1)c(NC(=O)c1cccnc1)nn3C | i | -1% | 13µM* | i | 0%
c1ccc(N2CCN(c3nc4cc5c(cc4s3)OCO5)CC2)cc1 | >77 | 1% | ? | nt | -1%
O=C(Nc1ccc2nc(-c3cccnc3)[nH]c2c1)c1ccco1 | nt | 1% | 16µM* | nt | -1%
Clc1ccc(-c2nc(-c3ccccn3)no2)cc1Cl | nt | 0% | 3.2µM* | nt | 2%
N#Cc1nc(-c2ccc(OCc3ccc(Cl)cc3)cc2)oc1N1CCOCC1 | >77 | 1% | 1% | >57 | 0%
O=C(CN1C(=O)CCC1=O)Nc1nc(-c2nc3ccccc3s2)cs1 | nt | -2% | 13µM* | nt | 1%
O=Nc1c(-c2c(O)[nH]c3ccccc23)[nH]c2ccccc12 | nt | 4% | 25µM*! | nt | -3%
CC(=O)[C@H]([C@@H](c1ccccc1)N1CCOCC1)N1CCOCC1 | nt | -3%[11.5 µM] | 2%[11.4 µM] | nt | 1%[11.5 µM]
Fc1ccc(-c2nc3n(c2-c2ccncc2)CCS3)cc1 | nt | 0% | nt | nt | -1%
CCc1nnc(NC(=O)c2cccc(S(=O)(=O)N3CCN(c4ccccc4)CC3)c2)s1 | 9.8* | -6% | 0% | >57 | 1%
O=C(Nc1ccc2c(c1)OCCO2)C1CCN(S(=O)(=O)c2cccc3nsnc23)CC1 | >77 | 2% | 2% | 9.3* | -1%
Cc1ccc(-c2nc(-c3nccc4ccccc34)oc2-c2ccccc2)cc1 | nt | nt | 3.2µM* | nt | ?
NC(N)=N[C@H](CCC(=O)O)C(=O)O | nt | -1% | 1% | nt | 0%
Cc1ccc(O)c(NC(=O)c2cccc(NC(=O)c3ccco3)c2)c1 | >77 | 0% | -17% | >57 | 1%
COc1ccc2c(c1)[n+]([O-])c(/C(C)=N/NC(N)=S)c(C)[n+]2[O-] | nt | 0%[11.5 µM] | -3%[11.4 µM] | nt | -3%[11.5 µM]
CN(C)CCOC(=O)c1ccc(N)cc1 | nt | -1%[11.5 µM] | 0%[11.4 µM] | nt | 1%[11.5 µM]
Clc1ccc(/C=C\c2nc(Cl)c(-c3ccc(Cl)cc3)c(Cl)n2)cc1 | nt | -3%[11.5 µM] | 5%[11.4 µM] | nt | -8%[11.5 µM]
Cc1cnc(C(=O)Nc2ccc3c(c2)CCC3)cn1 | >77 | 4% | 16µM* | i | 3%
Cc1cccc(C)c1OCC(=O)Nc1cccc(-c2nnc(-c3ccccc3)o2)c1 | nt | nt | 0%[25.5 µM] | >26 | nt
SMILES | GBA activity | Casp1 inh | FLuc inh | Bst PK mod | Casp7 inh
Nc1ncnc2c1ncn2[C@@H]1O[C@@H](CO)[C@H](O)[C@@H]1O | nt | 5% | -1% | nt | 1%
Cc1ccc(-c2nnc(-c3cccc(Br)c3)o2)cc1 | nt | nt | -28%[25.5 µM] | nt | nt
O=C(OCc1c(Cl)cccc1Cl)c1cnccn1 | >77 | 0% | 1% | 4.7* | -3%
Cc1c(-c2nc(N)nc(Nc3ccccc3F)n2)oc2ccccc12 | nt | 1% | 13µM* | nt | -6%
COc1ccccc1N=c1oc2cc(O)ccc2cc1C(N)=O | nt | 2% | 7.9µM* | nt | 0%
O=C(Nc1nc2c(s1)CCCC2)c1ccc2ncsc2c1 | nt | -4% | 3.2µM* | nt | -8%
c1ccc(CNc2ncnc3c2cnn3-c2ccccc2)cc1 | ? | -1% | -5% | >57 | 0%
CC(C)[C@@H]1NC(=O)[C@H](CCCCN)NC(=O)[C@H](Cc2c[nH]c3ccccc23)NC(=O)[C@H](Cc2ccc(O)cc2)NC(=O)[C@H](C)N(C)C(=O)[C@H](Cc2ccccc2)NC1=O | nt | 2% | 0% | nt | 2%
CCCCC(=O)Nc1cccc(-c2nnc(-c3ccccc3)o2)c1 | >77 | -1% | -2% | nt | -1%
